# Screen size: about 68,000 compounds; about 2,700 (4%) showed an effect of 50% or more. This excerpt belongs to a sample that is enriched for strong results.
# Tested on: Plasmodium berghei
# Experiment: Screen against P. berghei liver stage (PbLuc), transformed with Luciferase, at 2uM
# Format: functional, HepG2
# Conditions: tested at 2 uM
row,Structure (SMILES),INHIBITION
1,CNC(=O)c1ccccc1NCc1ncnn1C,54.03%
2,CCc1nnc(Nc2cccc(C3CCN(C)CC3)n2)s1,7.64%
3,O=C(NCC1(c2ccc(F)cc2)CCCC1)N1CCOC(CO)C1 (stereo not given),12.41%
4,Cc1ncc(CN2CCCC(c3nc4ccccc4n3C(C)C)C2)s1 (stereo not given),61.57%
5,CCC[C@H]1CN(C(=O)CCn2ccccc2=O)C[C@@H]1NS(C)(=O)=O,25.9%
6,c1ccc(NC[C@@H]2CCC[C@@H]3CN(Cc4nccs4)C[C@@H]32)nc1,38.11%
7,CN1CCC(N(CCc2ccccc2)C(=O)c2ccc(C#N)nc2)CC1,31.12%
8,Cc1cncc(C(=O)N2CCN(c3cnn(C)c(=O)c3)CC2)c1,41.05%
9,COC(=O)C(CCSC)NC(=O)Cc1c(C)nn(-c2ccccc2)c1C (stereo not given),-60.22%
10,CC(C)CN1CCCC1c1cc[nH]n1 (stereo not given),17.29%
11,Cc1ccc(C(=O)N2CCc3ncnc(C)c3CC2)o1,32.97%
12,O=C(NCc1ccco1)[C@H]1C[C@H]2OCC[C@H]2N(C(=O)c2ccnnc2)C1,-14.65%
13,Cc1ccsc1CNC1CCCN(Cc2noc(C3CC3)n2)C1 (stereo not given),17.59%
14,CCc1noc(C)c1C(=O)N1CCCCC1Cn1cc(C)cn1 (stereo not given),-11.2%
15,Fc1ccc(-c2c[nH]c([C@@H]3COCCN3)n2)cc1,32.59%
16,CNC(=O)C1CCCN(C(=O)OC)C1 (stereo not given),-0.28%
17,Cc1cc(C)cc(N(C)S(=O)(=O)c2cc(C(=O)O)cs2)c1,-8.84%
18,Cc1c(C)n2c(SCC(=O)N3CCOCC3)nnc2[nH]c1=O,33.59%
19,COc1cccc(-c2n[nH]cc2C(=O)NC(C)c2nc(C(C)C)no2)c1 (stereo not given),33.9%
20,CC(=O)Nc1ccc(CN2CCc3[nH]cnc3C2c2nccn2C)cc1 (stereo not given),-42.54%
21,COC(=O)CC(NC(=O)c1ccccc1OC)c1cccs1 (stereo not given),53.58%
22,COCCN1CCN(Cc2csc(-c3cnn(C)c3)n2)CC1,-20.82%
23,CC(CNC(=O)Nc1ccc(F)cc1Br)N1CCOCC1 (stereo not given),74.22%
24,Cc1ccc(C(=O)NCC(O)CN2CCCC2=O)c(C)c1 (stereo not given),-40.9%
25,COc1ccc([C@@H]2CN(C(=O)CS(C)(=O)=O)C[C@H]2NC(C)=O)cc1,1.85%
26,CC(C)N1CCO[C@H]2CN(C(=O)c3ccncc3)C[C@H]21,19.96%
27,O=C(CCNc1ncccn1)N1CCN(c2nccs2)CC1,9.41%

row,Structure (SMILES),INHIBITION
1,CCOCCCC(=O)Nc1cccnc1-n1ccnc1C,-12.09%
2,N#Cc1ccnc(N2CCC(c3nccn3Cc3cscn3)CC2)c1,45.58%
3,Clc1cncc(NCc2cccc(COC3CCOCC3)c2)n1,-0.39%
4,CC(C)C(C)(C#N)NC(=O)Cn1cc(I)cn1 (stereo not given),64.9%
5,Cc1cc(C)cc(OCCN2CCn3c(C)nnc3C2)c1,20.41%
6,O=C1NCCN1C1CCCN(Cc2nnc(-c3ccc(F)cc3)o2)C1 (stereo not given),-43.47%
7,COc1ccc(CNC(=O)N(Cc2ccc(F)cc2F)C2CC2)cn1,-67.07%
8,Cc1ncc2c(n1)CN(Cc1nnc(-c3ccccc3)o1)CC2,33.5%
9,CC(C)(CO)Nc1cc(-c2cn[nH]c2)ncn1,6.03%
10,CC(NCc1ccc(F)cc1)c1ccc2[nH]c(=O)[nH]c2c1 (stereo not given),-32.84%
11,COc1cc(NCCNC(=O)c2ccc3[nH]ccc3c2)cc(OC)c1,57.75%
12,COc1cc(CN2CCCC2)ccc1Oc1ncccc1C(F)(F)F,43.1%
13,Cc1ccccc1-c1cncc(C2CCN(C3CCOCC3)CC2)n1,8.63%
14,NCc1cccc(-c2cccnc2C(=O)NCCCN2CCOCC2)c1,3.63%
15,O=C(Nc1ccccc1)N1CCc2nc(C(=O)N3CCCC3)sc2CC1,-18.86%
16,Cn1ncc2c(NC3CN4CCC3CC4)nc(-c3ccncc3)nc21 (stereo not given),10.1%
17,CCOc1c(Br)cc(CNCCc2nnc3n2CCCCC3)cc1OC,23.16%
18,Cc1ccc(C(=O)N2CCO[C@H]3[C@H](OCc4ccccn4)CC[C@@H]32)o1,30.96%
19,Cc1cnc(CN(C)C2CCN(Cc3ccc(Cl)s3)C2)o1 (stereo not given),-39.39%
20,Cc1cccc(CN2CC[C@@H]3[C@@H]2CCN3Cc2cccs2)n1,-18.6%
21,CC(C)N(C)Cc1cncc2c1CCN(Cc1ccoc1)C2,1.81%
22,CN(Cc1ccncc1)C1CC2(CCN(c3ncc(F)cn3)CC2)C1,-20.67%
23,O=C1NCCCC12CCN(c1nc3c(c(C(F)(F)F)n1)CCCC3)C2 (stereo not given),1.42%
24,Fc1cnc(N2CCC3(CC2)CC(OCc2cccnc2)CO3)nc1 (stereo not given),11.18%
25,O=C(c1cccc(O)c1)N1CCN(Cc2nnc(C3CCC3)o2)CC1,1.41%
26,Fc1ccc(CN2CCO[C@H]3[C@H](OCc4ccncc4)CC[C@@H]32)cc1,4.54%
27,Cn1ncc2c1NC(=O)CC2c1ccccc1Cl (stereo not given),33.16%

row,Structure (SMILES),INHIBITION
1,O=C(c1cccnc1)N1CCCC2(CCN(c3ccsc3)C2=O)C1 (stereo not given),18.37%
2,COc1cccc2c1OCC(C(=O)N(C)CCCc1cnn(C)c1)C2 (stereo not given),27.75%
3,COCCn1/c(=N\C(=O)CN(C)S(C)(=O)=O)sc2cc(OC)ccc21,11.87%
4,COc1ccc(C(C)NCc2c[nH]nc2C)cc1Br (stereo not given),-8.5%
5,CN(C)Cc1ccccc1Cn1cncc1-c1cnn(C)c1,55.3%
6,CNC(=O)c1cccnc1NCCOc1ccc(CC#N)cc1,54.29%
7,Cc1cncc(NCc2ccccc2N2CCOCC2)c1,11.88%
8,COCCOc1ccccc1C(=O)NCCN(C)C(C)C,27.5%
9,COc1cccc(-c2cc(C3CCCNC3)ccn2)c1 (stereo not given),17.29%
10,c1c(CN2CCCCC2)nc2n1CCNC2,60%
11,O=C(CC1CN(Cc2ccccc2)CCO1)Nc1ccsc1 (stereo not given),19.53%
12,CCNC(=O)NC1CN(Cc2ccncc2Cl)C[C@@H]1OC (stereo not given in full),-0.98%
13,O=C(CC1CC1)N(Cc1cccnc1)CC1CCN(C2CCCC2)CC1,-53.72%
14,CN(CCCSc1ccccc1)C(=O)Cn1ncc(N(C)C)cc1=O,8.2%
15,Cc1nc(C)c(CNCC2CCCn3ccnc32)s1 (stereo not given),50.59%
16,Cc1cccc(C(=O)N2CCCC(c3noc(C)n3)C2)n1 (stereo not given),-11.71%
17,CCOCC(=O)Nc1cccc(Oc2ccccn2)c1,67.68%
18,CCC[C@@H]1CN(Cc2cc(OC)c3c(c2)OCO3)C[C@H]1C(=O)O,57.75%
19,Cc1cnn(C2CCCN(C(=O)c3ccnc(N(C)C)c3)C2)c1 (stereo not given),-21.91%
20,Cc1cccc(-n2ncc3c(=O)n(CCN4CCCCC4)cnc32)c1C,-34.12%
21,c1ccc(OC2C[C@@H]3CN(Cc4cnccn4)C[C@@H]3C2)cc1 (stereo not given in full),50.32%
22,CC(C)c1nnc2n1CCN(C(=O)c1ccc3c(c1)COC3)C2,57.75%
23,O=C(NCc1cnc2n1CCN(CC1CC1)CC2)C1CCC1,15.42%
24,c1cncc(-c2ncnc3c2CCN(Cc2cccs2)CC3)c1,24.42%
25,COc1cc(C)c(S(=O)(=O)CC(=O)N(C)C(C)C)cc1OC,10.72%
26,CC(C)(C)C(=O)NCCC(=O)NS(=O)(=O)c1ccc2c(c1)OCCO2,73.37%
27,Cc1cc(C2CCC2)nc(N2CCN(Cc3nccn3C)CC2)n1,35.46%

row,Structure (SMILES),INHIBITION
1,C=C(C)COc1cccc(C(=O)N(C)C(C)c2ccncn2)c1 (stereo not given),18.88%
2,Cn1ccc(C(=O)N2CCC(Cc3cccc4cccnc34)C2)n1 (stereo not given),9.79%
3,CN(C)c1ccc(C(=O)NCc2cccnc2-n2cncn2)cc1F,20.19%
4,Cc1ccc(S(=O)(=O)NCC(C)C#N)cc1Br (stereo not given),4.88%
5,N#Cc1nc(COc2ccc3c(c2)OCO3)oc1NC1CCCCC1,66.74%
6,CN1CCN(c2ncnc3c2CCN(C(=O)c2cccn2C)CC3)CC1,-4.99%
7,Cc1ccc(C(=O)Oc2cc(=O)n3cccc(C)c3n2)cc1,-38.95%
8,COc1cccc(-n2c(C)cc(C(=O)NC(C)(C)C(N)=O)c2C)c1,50.05%
9,CN(Cc1cccnc1)C1CCCN(Cc2noc(C3CC3)n2)C1 (stereo not given),42.12%
10,CC(=O)N1CCC(CCNC(C)Cc2ccc(F)cc2)CC1 (stereo not given),63.1%
11,Cc1cc(C)n(CC2CCCN2C(=O)Cc2c(C)noc2C)n1 (stereo not given),51.19%
12,Cc1ccc(CN2CC[C@H]3[C@H]2CCN3S(C)(=O)=O)s1,-25.95%
13,CCC(CC)c1cc(CNC(=O)N2CCC[C@@H]2CO)on1,-1.89%
14,N#CC1(C(=O)N2CCN(Cc3cscn3)CC2)CCCC1,34.83%
15,CNS(=O)(=O)Cc1ccc(CNC(=O)c2cccc(C)n2)cc1,65.77%
16,Cc1nc([C@H]2C[C@@H]3CCN(Cc4cnn(C)c4)C[C@H]3O2)sc1C,-19.14%
17,COCC(=O)N1CCN(C(=O)c2cccs2)[C@@H](C(=O)OC)C1,-19.02%
18,Cn1c(=O)c2c(n3ncnc13)NC(=O)CC2c1cccc(Br)c1 (stereo not given),-13.28%
19,CC(C)CC(=O)N1C[C@@H]2CCN(c3cnccn3)C[C@@H]2C1,20.51%
20,O=C(c1ccc(Cl)o1)N1CCCC(c2cc(C(F)(F)F)[nH]n2)C1 (stereo not given),-102.06%
21,CNc1cc2c(nn1)CCN(C(=O)c1cc(C)n(C3CC3)c1C)C2,26.06%
22,CC(Cn1cc(Br)cn1)C(=O)Nc1ccc(Br)cn1 (stereo not given),-84.37%
23,O=C(NCc1nc[nH]n1)c1cc(COc2cccc(F)c2)[nH]n1,10.22%
24,O=C(Cn1cc(I)cn1)N1CCCC1,34.34%
